Results on eight compounds are retold here after PubChem BioAssay (NCI).

This is part of a sample that, as a whole, favours compounds with a hit. Of some 83,000 tested, about 20% had one in any assay.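 Growth was measured after 48 h exposure to one concentration of compound in 96-well plates. Values under 10 count as active.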 Values without a mark were called inactive. Activity calls are given as the source filed them.

Some test systems named below: NCI-H23 lung; NCI-H226 lung; NCI-H322M lung; HOP-62 NSCLC; NCI-H460 lung; HOP-92 NSCLC; NCI-H522 lung; A549/ATCC NSCLC; 786-0 renal; COLO 205 colon; DU-145 prostate; K-562 leukemia; MALME-3M melanoma; MDA-MB-231 breast; SF-268 CNS; SF-295 CNS; SF-539 CNS; UACC-257 melanoma; M14 melanoma.
Holding throughout (experiment): NCI-60 one-dose screen, 48 h (100 = growth as untreated, 0 = no growth, -100 = all killed)
Conditions in all cases: 10 µM unless noted

With `CC1CCN(C(=O)OCc2nc3nc(Cl)nc(N4CCOCC4)c3[nH]2)CC1`, the growth with NCI-H23 lung is 8.48% (active); in the test with NCI-H226 lung it was -73.7% (active); with NCI-H322M lung, 68%; in the test with HOP-62 NSCLC it was 46.4%; in the test on NCI-H460 lung, 10.5%; in the test with HOP-92 NSCLC, -48.8% (active). In addition, the growth in the test with NCI-H522 lung is -67.8% (active); in the test on A549/ATCC NSCLC it was 6.08% (active); with 786-0 renal it was -79.8% (active); in the test with COLO 205 colon it was -86.6% (active); in the test with DU-145 prostate, -76.7% (active); in the test with K-562 leukemia it was -16.7% (active). Further, the growth in the test with MALME-3M melanoma is -78.9% (active); in the test with MDA-MB-231 breast it was -60.1% (active); with SF-268 CNS, -81.6% (active); in the test with SF-295 CNS, 88.3%; with SF-539 CNS, -47.1% (active); in the test with UACC-257 melanoma, -89.7% (active). Further, the growth with M14 melanoma was -50.9% (active).

With `CC(=O)OCC(=O)[C@@]1(O)CC[C@H]2[C@@H]3CC(=C(Br)Br)C4=CC(=O)CC[C@]4(C)[C@H]3C(=O)C[C@@]21C`, the growth in the test on NCI-H23 lung is 88.6%; in the test with NCI-H226 lung, 92.1%; with NCI-H322M lung it was 88.5%; in the test with HOP-62 NSCLC, 71.9%; in the test on NCI-H460 lung, 103%; in the test with HOP-92 NSCLC it was 87.3%. In addition, the growth with NCI-H522 lung was 66.6%; in the test on A549/ATCC NSCLC, 65.1%; with 786-0 renal it was 85.1%; with COLO 205 colon, 99.5%; in the test on DU-145 prostate it was 107%; with K-562 leukemia it was 102%. Further, the growth in the test on MALME-3M melanoma is 98.3%; in the test with MDA-MB-231 breast, 86%; with SF-268 CNS, 89.8%; with SF-295 CNS, 76.7%; in the test on SF-539 CNS it was 98.4%; in the test on UACC-257 melanoma, 67.6%. Also, in the test with M14 melanoma, the growth was 82.3%.

As for `CCC1(CC)NC(=O)c2c(c3ccc(Cl)c(Cl)c3n2C)C1C#N` (configuration not stated), the growth was 93% in the test with NCI-H23 lung; 95.6% in the test with NCI-H226 lung; 103% in the test with NCI-H322M lung; 81.2% in the test on HOP-62 NSCLC; 98.7% in the test on NCI-H460 lung; 62.1% in the test on HOP-92 NSCLC. Further, the growth in the test with NCI-H522 lung was 86.5%; in the test on A549/ATCC NSCLC it was 88.6%; with 786-0 renal it was 94.3%; in the test on COLO 205 colon it was 80.1%; in the test with DU-145 prostate, 123%; in the test with K-562 leukemia, 91.4%. For the same compound, the growth is 109% in the test on MALME-3M melanoma; 71.2% with MDA-MB-231 breast; 90.3% in the test with SF-268 CNS; 102% in the test on SF-295 CNS; 95.4% in the test with SF-539 CNS; 100% with UACC-257 melanoma. The growth in the test with M14 melanoma is 105%.

For `COc1ccc(C(O)c2cc3c(N)c(C(=O)Nc4ccc(Br)cc4)sc3nc2C)cc1` (configuration not stated), the growth in the test on NCI-H23 lung was 38.1%; in the test with NCI-H226 lung, 42.4%; in the test with NCI-H322M lung it was 39.4%; in the test with HOP-62 NSCLC, 23%; in the test on NCI-H460 lung, 6.2% (active); with HOP-92 NSCLC, 44.1%. For the same compound, the growth was 6.85% (active) with NCI-H522 lung; 24.3% with A549/ATCC NSCLC; 50.3% in the test with 786-0 renal; 11.3% in the test with COLO 205 colon; -4.27% (active) with DU-145 prostate; 3.49% (active) in the test with K-562 leukemia. Also, the growth was 24.8% in the test with MALME-3M melanoma; 54.1% in the test with MDA-MB-231 breast; 45.4% with SF-268 CNS; 21.6% with SF-295 CNS; 27.2% in the test on SF-539 CNS; 32.3% with UACC-257 melanoma. Also, the growth with M14 melanoma is 3.91% (active).

Consider `S=c1[nH]cccc1-c1nnc2n1Nc1nc3ccccc3cc1CS2`, for which the growth is 90.7% in the test on NCI-H23 lung; 91.1% in the test on NCI-H226 lung; 101% in the test with NCI-H322M lung; 90.1% in the test with HOP-62 NSCLC; 99.6% in the test with NCI-H460 lung; 99.5% in the test with HOP-92 NSCLC. The growth in the test with NCI-H522 lung was 89%; in the test with A549/ATCC NSCLC, 110%; in the test on 786-0 renal, 100%; in the test on COLO 205 colon, 111%; in the test with DU-145 prostate, 120%; in the test with K-562 leukemia, 99.5%. The growth is 97.1% with MALME-3M melanoma; 92.9% in the test with MDA-MB-231 breast; 101% with SF-268 CNS; 112% with SF-295 CNS; 96.1% in the test on SF-539 CNS; 110% in the test with UACC-257 melanoma. Also, in the test on M14 melanoma, the growth is 101%.

Consider `CCc1nc(C)cn1C(=O)OCc1nc2nc(Cl)nc(N3CCOCC3)c2[nH]1`, for which the growth in the test with NCI-H23 lung was 28.9%; in the test on NCI-H226 lung it was -75% (active); with NCI-H322M lung, 64.2%; in the test with HOP-62 NSCLC it was 47.9%; with NCI-H460 lung, 13.9%; with HOP-92 NSCLC it was -50.2% (active). The growth is -75.5% (active) with NCI-H522 lung; 15.1% in the test on A549/ATCC NSCLC; -77.4% (active) in the test with 786-0 renal; -84.5% (active) with COLO 205 colon; -37.3% (active) in the test with DU-145 prostate; 1.14% (active) with K-562 leukemia. Besides, the growth in the test with MALME-3M melanoma is -67.8% (active); with MDA-MB-231 breast, -42.9% (active); with SF-268 CNS, -64% (active); with SF-295 CNS, 79.5%; in the test with SF-539 CNS, -74.8% (active); in the test with UACC-257 melanoma, -80.8% (active). Moreover, in the test on M14 melanoma, the growth was -56.8% (active).

On to `COC(=O)Nc1nc2ccc(C(=O)c3cccc(I)c3)cc2[nH]1`, for which the growth was 22.1% in the test on NCI-H23 lung; 51.4% with NCI-H226 lung; 39.4% with NCI-H322M lung; 37% with HOP-62 NSCLC; 4.52% (active) in the test with NCI-H460 lung; 51.5% with HOP-92 NSCLC. The growth in the test with NCI-H522 lung is -29.2% (active); with A549/ATCC NSCLC it was 15.3%; in the test with 786-0 renal it was 27.2%; in the test with COLO 205 colon it was -29.7% (active); in the test on DU-145 prostate, 5.95% (active); in the test on K-562 leukemia, 6.18% (active). Further, the growth with MALME-3M melanoma is 31.3%; with MDA-MB-231 breast, -3.99% (active); with SF-268 CNS, 22.4%; in the test with SF-295 CNS, 12%; with SF-539 CNS, -25.8% (active); in the test with UACC-257 melanoma it was 61.4%. The growth with M14 melanoma is 1.39% (active).

In the case of `Clc1ccc(N2N=C(c3cccc(Nc4ccncc4)c3)CC2c2ccccc2)cc1` (configuration not stated), the growth with NCI-H23 lung is 92.6%; with NCI-H226 lung, 94.5%; in the test on NCI-H322M lung, 92.7%; in the test with HOP-62 NSCLC, 92.2%; in the test on NCI-H460 lung, 98.9%; in the test with HOP-92 NSCLC it was 67.7%. The growth in the test on NCI-H522 lung is 80.4%; in the test on A549/ATCC NSCLC it was 93.9%; with 786-0 renal, 10.9%; in the test on COLO 205 colon, 73.1%; in the test with DU-145 prostate, 100%; in the test with K-562 leukemia it was 46%. In addition, the growth in the test on MALME-3M melanoma is 93.5%; in the test with MDA-MB-231 breast, 93.2%; in the test on SF-268 CNS, 78.1%; in the test on SF-295 CNS, 102%; with SF-539 CNS it was 86%; in the test with UACC-257 melanoma, 101%. Also, the growth in the test with M14 melanoma was -55.4% (active).
